PubChem BioAssay (NCATS)
Inconclusive results are not listed. Active and inactive are the calls of the source. Calls come from the whole dose curve; as a rule, active = well fitted cell-killing curve with a large enough effect; inconclusive = small, poorly fitted or top-dose-only effect; inactive = flat fitted curve, though single readings scatter.

assay: SDT Cancer Cell Toxicity qHTS against the NCATS CANVASS Library (AID 1347365); conditions: SDT dog glioma viability, ATP luminescence, 72 h; series mostly up to 46.1 µM; activity change, negative = cytotoxicity: at the top concentration; note: nearly all actives have a fitted effect of over 60% in size
Text: Natural products and their derivatives continue to be wellsprings of nascent therapeutic potential. However, many laboratories have limited resources for biological evaluation, leaving their previously isolated or synthesized compounds largely or completely untested. To address this issue, the Canvass library of natural products was assembled (https://tripod.nih.gov/canvass), in collaboration with academic and industry researchers, for quantitative high-throughput screening (qHTS) across a diverse set of cell-based and biochemical assays. The pure (>85% purity by liquid chromatography/mass spectrometry [LC/MS]) Canvass library of 346 natural products were submitted by 45 academic laboratories and companies around the world. We collected pure natural products to circumvent deconvolution and structure elucidation due to time and resource limitations. The library was formatted into 1536-well plates and evaluated in 50 qHTS (in an 11-pnt concentration series) bioassays with broad scope of disease-relevant mechanisms. The resulting data set from 50 different assays was then systematically analyzed to identify overall trends and specific natural products with interesting biological activities. Reported herein are the results of each individual qHTS and their corresponding assay protocol. This assay uses ATP (luminescence) content to measure the cytotoxiciy of compounds on SDT dog glioma cancer cell line. National Center for Advancing Translational Sciences (NCATS), Rockville, MD National Institute of Health (NIH), Bethesda, Maryland
Cancer Cell Toxicity qHTS protocol: for cell lines G06, J3T, and SDT. 1. In a 1536 well, tissue culture treated white solid bottom plates (Corning 7494), 5 uL of SDT cell solution (final concentration of 500 cells / well) was dispensed using the Multidrop Combi dispenser (Thermo Fisher Scientific) into columns 2, 3, 5-48. 2. Control and Compounds were pin transferred (~23 nL volume) to the assay plates via Wako Pin-tool (Wako Automation, Richmond VA) equipped with a 1536 pin head. The compounds were transferred to columns 5-48 resulting in a final concentration ranging from 0.17 nM to 103 uM. Dose response titration of Bortezomib was pin transferred into column 2 (1mM; 1:2 dilution; 16 points) resulting to a final concentration range of 0.1 nM - 4.6 uM. 3. The assay plates were further incubated in the at 37C, 5% CO2, 95% Rh for 72 hr. 4. After incubation, 3 uL of CellTiterGlo reagent (Promega) was added to the assay plates (column 1-48, rows 1-32) and centrifuged for 15 sec at 1000 rpm to remove bubbles. 5. Luminescence signal was acquired via the ViewLux plate reader (PerkinElmer) using a clear emission filter, 2 sec exposure, and 1x binning settings.
% is set by controls: 0 for no effect and ±100 for the full control effect; potency is the fitted concentration of half-maximal effect.

| SMILES | Potency | activity change, negative = cytotoxicity | outcome |
| --- | --- | --- | --- |
| C/C(=C\[C@H](C)C(=O)CCCC1CC(=O)NC(=O)C1)[C@@H]1OC(=O)/C=C/CC/C=C/C[C@@H](O)[C@@H]1C | 935 nM (active) |  |  |
| CN1C(=O)[C@]23SS[C@@]1(C)C(=O)N2[C@H]1Nc2ccccc2[C@]1(c1c[nH]c2ccccc12)[C@@H]3O | 743 nM (active) |  |  |
| C/C=C/C(=O)[C@@H](C)C1=CC(=O)C2=C(O[C@@]34CC[C@H](O)C(C)(C)[C@@H]3CC[C@H](C)[C@@]4(C)C2)C1=O | 2960 nM (active) |  |  |
| C=CC(=C)CC[C@]1(C)[C@H]2C[C@H](OC(=O)C(C)CC)C=C3[C@H](OC(C)=O)O[C@H](OC(C)=O)[C@@]32[C@H](OC)C[C@@H]1C (stereo not given in full) | 8550 nM (active) |  |  |
| O=Cc1ccc2n1C[C@@]1(C[C@H](O)[C@@H](CO)O1)OC2 |  | 9.32% (inactive) |  |
| O=Cc1ccc2n1C[C@@]1(C[C@H](O)[C@H](O)CO1)OC2 |  | -11% (inactive) |  |
| CC1C(=O)C23CCC1C[C@@]21O[C@H]2C(C)(C)C=CC(=O)[C@@]23COC1=O (stereo not given in full) |  | 6.97% (inactive) |  |
| CO[C@@H]1[C@H](O)[C@@H](C)O[C@@H](OC[C@@H]2C(C)OC(=O)/C=C/[C@H](C)C(O[C@@H]3O[C@H](C)CC4(OC(=O)O[C@@H]4C)C3O)[C@@H](C)CC(C)C(=O)CC[C@H]3OC23)[C@@H]1OC (stereo not given in full) |  | -17.9% (inactive) |  |
| CN1CC[C@]2(c3cccc4c3N[C@@H]3N(C)CC[C@]43[C@@]34CCN(C)[C@@H]3Nc3c([C@]56CCN(C)[C@H]5Nc5ccccc56)cccc34)c3ccccc3N[C@H]12 | 1320 nM (active) |  |  |
| CO[C@H]1/C=C/CC[C@@H](S[C@@H]2O[C@H](CO)[C@@H](O)[C@H](O)[C@H]2O)CC(=O)O[C@@H](/C(C)=C/[C@H](C)C(=O)CCCC2CC(=O)NC(=O)C2)[C@@H](C)[C@@H]1O | 1180 nM (active) |  |  |
| COc1c(O)cc2oc(-c3ccccc3)cc(=O)c2c1O |  | -7.35% (inactive) |  |
| O=c1cc(-c2ccc(O)cc2)oc2c([C@@H]3OC(CO)[C@H](O)[C@@H](O)[C@H]3O)c(O)cc(O)c12 (stereo not given in full) |  | 7.33% (inactive) |  |
| COc1ccc2oc3c(OC)c(OC)c(OC)c(OC)c3c(=O)c2c1 |  | -18.8% [at 9.19 µM] (inactive) |  |
| COc1ccc(CCCc2cc(O)c(OC)c(O)c2)c(O)c1O | 166 nM (active) |  |  |
| C=C[C@@]1(C)CC[C@@H]([C@H](C)C(=O)/C=C/C(C)C)O1 |  | -23.6% (inactive) |  |
| CCCCCCCCCCCCCCC[C@H](O)C[C@@H](O)C[C@@H](O)C[C@@H](O)C[C@@H](O)C[C@H]1CC=CC(=O)O1 | 2960 nM (active) |  |  |
| CO[C@@H]1C[C@@H](C[C@H]2CC[C@H](C)[C@H]([C@@H](C)C(=O)O)O2)O[C@]2(O[C@](C)([C@H]3CC[C@@](C)([C@@H]4O[C@@H]([C@H]5O[C@](C)(O)[C@H](C)C[C@@H]5C)C[C@@H]4C)O3)C[C@H]2C)[C@@H]1C | 93.5 nM (active) |  |  |
| C=C1C(=O)O[C@H]2[C@H]1CC/C(CO)=C\CC[C@@]1(C)O[C@@H]21 | 13200 nM (active) |  |  |
| C[C@]12CC[C@]3(C1)[C@H](CC2=O)CC(OC(=O)c1ccccc1)[C@H]1[C@@](CO)(C(=O)O)CCC[C@@]13C (stereo not given in full) |  | -13.7% (inactive) |  |
| C[C@@H]1C[C@H]2C[C@]3(CCCCN3C)[C@@H]3C[C@H]2[C@H](C1)N(C)C3 |  | -22.8% (inactive) |  |

| SMILES | Potency | activity change, negative = cytotoxicity | outcome |
| --- | --- | --- | --- |
| C[C@@H]1O[C@@H](Oc2c(-c3ccc(O)cc3)oc3cc(O)cc(O)c3c2=O)[C@H](O)[C@H](O)[C@H]1O |  | -6.06% (inactive) |  |
| C[C@@H]1C(=O)[C@]23CC[C@H]1C[C@]21O[C@H]2C(C)(C)C=CC(=O)[C@]23COC1=O |  |  | inactive |
| C/C1=C\CC(=O)/C=C/C=C\c2csc(n2)[C@@H](C)NC(=O)C[C@@](S)([C@@H](C)C(=O)O)CC1 |  | -2.35% (inactive) |  |
| C[C@@]12CCC[C@@](C)(C(=O)O)[C@H]1CC[C@]13C[C@H]4C[C@H](O[C@@]4(C)C1)[C@H]32 |  | 3.29% (inactive) |  |
| C/C(=C\[C@H](C)C(=O)CCCC1CC(=O)NC(=O)C1)C(O)[C@@H](C)[C@H](O)C/C=C/CC/C=C/C(=O)O (stereo not given in full) |  | 3.91% (inactive) |  |
| CCC1=C2CCCN3C(=O)O[C@H]([C@H]1OC(C)=O)[C@H]23 |  | 7.73% (inactive) |  |
| OCc1ccc2ocnc2c1 |  | -5.06% (inactive) |  |
| CC12C[C@]3(O)O[C@@H](O1)[C@]1(COC(=O)c4ccccc4)[C@@H]3CC21OC1OC(CO)C(O)C(O)C1O (stereo not given in full) |  | -14.4% (inactive) |  |
| CC1(C)[C@H](Br)CC[C@]23C[C@]4(C)C(=O)CC12C[C@H]34 |  |  | inactive |
| C=C(C)C(=O)O[C@H]1C[C@H](C)[C@@H](OC(C)=O)CC[C@@]2(C)O[C@@H]2[C@H]2OC(=O)C(COC(C)=O)=C12 | 6620 nM (active) |  |  |
| C=C(C)CC[C@H](Cc1c(O)cc(O)c2c1O[C@H](c1ccc(O)cc1O)CC2=O)C(=C)C |  | -5.05% (inactive) |  |
| CC[C@@H]1C[C@@]2(CC)OC(=O)[C@@]3(CC)OC(=O)[C@@H]1[C@@H]23 |  | 1.13% (inactive) |  |
| COc1ccc([C@@H]2c3cc(OC)c(OC)cc3C(=O)[C@H](C)C2C)cc1OC (stereo not given in full) |  |  | inactive [at 9.19 µM] |
| C/C1=C/[C@@H](C)[C@H](O)C/C=C/CC/C=C/C(=O)O[C@@H]1[C@H](C)C(=O)/C=C/CC1CC(=O)NC(=O)C1 | 9350 nM (active) |  |  |
| COc1cc(/C=C2/C(=O)N(c3ccc(O)cc3C(=O)O)[C@H](c3ccc(O)c(OC)c3)C2C(=O)Nc2ccc(O)cc2C(=O)O)ccc1O (stereo not given in full) |  |  | inactive |
| CC1(C)C=Cc2c(ccc3c2OC[C@@H](c2ccc(O)cc2O)C3)O1 |  | -5.22% (inactive) |  |
| COc1ccc([C@@H]2c3cc(OC)c(OC)cc3C(=O)C(C)C2C)cc1OC (stereo not given in full) |  |  | inactive |
| C=C1C(=O)O[C@H]2C[C@H](C)[C@@H]3CC(=O)C(C)=C3[C@H](O)[C@H]12 | 16600 nM (active) |  |  |
| C=C1C[C@@]23C=CC(=O)[C@@](C)(CCC(=O)Nc4c(O)ccc(C(=O)O)c4O)C2C[C@@H]1C(O)C3 (stereo not given in full) |  | -17.8% (inactive) |  |
| CC(C)=CCC/C(C)=C/Cc1c(O)c(CC=C(C)C)c(O)c2c(=O)c3cc(O)ccc3oc12 | 20900 nM (active) |  |  |
